# Laboratory results published in ChEMBL document CHEMBL3988442, “University of Dundee, Small-Polar-MMV Screening Library” (2021).
# The whole screen tested about 48,000 compounds, of which about 13,000 (27%) showed an effect of 50% or more. This is one part of the list.
# Tested on: Wolbachia pipientis
# Assay: Anti-Wolbachia Cell-Based Screen
# Type: functional
# Design: scale not given: in the data most compounds retested in dose-response had high values
# Details: 5 µM
row,Structure (SMILES),Percent Effect
1,N#CCCN(CCC#N)C(=O)c1ccc(OCC2CC2)cc1,8.167%
2,O=C(NCc1ccccc1CO)C1COc2ccccc21 (stereo unspecified),-7.77%
3,O=C1N(CC2CC2)C2(CCSCC2)NC12CCCC2,-1.128%
4,Cc1nc(C)c(CN2CCOC(CNc3cccnn3)C2)s1 (stereo unspecified),87.52%
5,O=c1[nH]c(-c2ccccc2F)nc2c1CCNC2,-26.1%
6,Cc1ncc(CC(=O)N2CCCCC2CCN2CCCC2)c(=O)[nH]1 (stereo unspecified),-18.36%
7,CCCn1cnc2c1CN(S(=O)(=O)c1ccc(F)cc1)[C@H](C(=O)OC)C2,-2.883%
8,CNC(=O)c1cccc(CNC(C)c2cc(C)ccc2OC(F)F)c1 (stereo unspecified),2.562%
9,CCN1CCC(NC(=O)N(C)Cc2csc3ccccc23)CC1,1.913%
10,Nc1nc(Cn2ccnc2-c2cc(CN3CCCC3)cs2)cs1,4.037%
11,Cn1cnnc1C1CCCN(C(=O)NCc2ccc3c(c2)OCO3)C1 (stereo unspecified),-7.5%
12,CC(C)(C)c1noc(CCCC(=O)N2CCCC(c3ccn[nH]3)C2)n1 (stereo unspecified),-11.26%
13,O=C(NC[C@H]1OC[C@@H](NC2CCOCC2)[C@@H]1O)C1CCCC1,-16.92%
14,Cc1cc(N2CCCC(OC(=O)CCN3CCCC3=O)C2)nc(C)n1 (stereo unspecified),-12.05%
15,COc1cccc2c1OCCCN(c1nc3c(c(=O)[nH]1)CCNCC3)C2,-4.298%
16,O=C1CN(c2ccc(CNC(=O)c3ccc[nH]3)cc2F)CCN1,1.628%
17,Cc1noc(Cl)c1CC(=O)NCCOc1ccc(F)cc1F,16.27%
18,OC(CN(Cc1ccccc1)Cc1ccccn1)c1cccs1 (stereo unspecified),-16.67%
19,CN(Cc1cccnc1)C[C@@H]1OC[C@H]2CN(Cc3ccco3)CC[C@H]21.O=C(O)C(F)(F)F.O=C(O)C(F)(F)F.O=C(O)C(F)(F)F,9.505%
20,Cc1cccc(SC2CCN(C(=O)CCCS(N)(=O)=O)CC2)c1,79.05%
21,CNC(=O)CN1CCCC(Cc2ccccc2OC)C1 (stereo unspecified),4.844%
22,COc1cccc(S(=O)(=O)CCN2CCCCC2)c1,0.4821%
23,O=C(NCc1ccc(C(=O)N2CCCC2)cc1)c1cn2c(n1)CNCC2,-4.939%
24,O=C(O)C(F)(F)F.O=C(O)c1cc2c(nc1-c1ccsc1)CCN(C(=O)C1CC1)CC2,-4.061%

row,Structure (SMILES),Percent Effect
1,CCc1ccc(CN(C/C=C/c2ccccc2)CCOC)nc1,-1.399%
2,Cc1cccc(CN2CCc3[nH]nc(C(=O)N(C)C)c3C2)n1.O=C(O)C(F)(F)F,-6.855%
3,CC(NC(=O)N(C)Cc1ccsc1)c1ccc2c(c1)NC(=O)CO2 (stereo unspecified),-9.283%
4,CN(C)C(=O)[C@@H]1CCO[C@@H]2CCN(CCc3ccccc3)C[C@@H]21.O=C(O)C(F)(F)F,0.9995%
5,COc1cccc(COCC(=O)NC(C(N)=O)c2ccccc2F)c1 (stereo unspecified),9.878%
6,CCOCCC(=O)N1CC(=O)Nc2cc(Br)ccc21,10.79%
7,CC(C)c1noc(C(C)N2CCN(CCCN3CCCC3=O)CC2)n1 (stereo unspecified),113.6%
8,COCC(=O)N1CCC2(CC1)CC(CC(=O)NC1CC1)c1ccccc12 (stereo unspecified),-16.01%
9,CN(C)C(=O)N1CCN(Cc2nc3ccccc3[nH]2)[C@H]2CS(=O)(=O)C[C@H]21,-17.35%
10,CN(CC(N)=O)C(=O)c1cnc(-c2ccc(Cl)s2)s1,2.419%
11,Cc1cn[nH]c1C1COCCN1C(=O)c1ccc2[nH]nnc2c1 (stereo unspecified),120.8%
12,Cc1nc(C)n(CC2CCCN(CCNC(=O)OC(C)(C)C)C2)n1 (stereo unspecified),-2.681%
13,COc1ccc(CN2CC[C@@]3(C2)[C@H](O)CN(C)S3(=O)=O)cc1F,137.9%
14,CC(=O)N1CC[C@H]2CC(=O)N(C3CCCCC3)CC[C@H]2C1,-3.423%
15,COC(=O)CNC(=O)c1sccc1N(C)S(=O)(=O)c1ccc(Cl)cc1,108.4%
16,CCN1C(=O)[C@H]2CN(CC(C)C)C[C@H]2C12CCN(S(C)(=O)=O)CC2.O=C(O)C(F)(F)F,7.177%
17,c1cc(CN2C[C@@H]3OCCN(CC4CCCO4)[C@@H]3C2)co1 (stereo partly specified),-2.91%
18,O=C(O)C(F)(F)F.O=c1cccnn1CC1CN(Cc2ccsc2)Cc2nccn2C1 (stereo unspecified),13.39%
19,Cc1nc(-c2ccccc2)n(CC(=O)NC2CCCCC2)n1,105.1%
20,Cc1sc(CN)nc1-c1ccc(Cl)cc1Cl,-19.51%
21,O=C(O)C(F)(F)F.O=C([C@@H]1COC[C@H]2CN(C3CCCC3)C[C@H]21)N1CCCCO1,2.547%
22,O=C(CCc1cn[nH]c1)N1CCC(C2CCN(c3ncccn3)CC2)C1 (stereo unspecified),-3.024%
23,CCN1Cc2cc(F)ccc2N(CC(O)C(F)(F)F)CCC1=O (stereo unspecified),105.6%
24,CS(=O)(=O)N1CCO[C@@H]2CN(C(=O)C3CCOC3)CC[C@@H]2C1 (stereo partly specified),99.33%

row,Structure (SMILES),Percent Effect
1,O=C(NCc1ccco1)[C@H]1C[C@@H]2CCN(c3cccc(F)c3)C[C@H]2O1.O=C(O)C(F)(F)F,104.2%
2,Br.Cc1cc(C)nc(NCCC(=O)NCCn2ccnc2C)n1,178%
3,Cc1ccc(C(=O)N2CCOc3nc(C)ccc32)c(F)c1,-2.508%
4,COc1ccc(CN(C)CC2(O)CCNC2)cc1 (stereo unspecified),119.3%
5,Cc1ccc(C(=O)NCCCN(C)S(C)(=O)=O)c(=O)[nH]1,-1.59%
6,COC(=O)CSCc1nc(-c2ccc(Cl)cc2)no1,-16.66%
7,CCOc1ncccc1NC(=O)NC1CCN(c2ncccn2)CC1,128.6%
8,Cc1cc(=O)n(CCNS(=O)(=O)c2cccc(C(F)(F)F)c2)cn1,121.6%
9,COc1ccccc1CN1CC[C@H]2C[C@@H](C(=O)N3CCCC3)O[C@H]2C1.O=C(O)C(F)(F)F,2.639%
10,CC(C)NC(=O)c1cc(Br)cc(S(=O)(=O)N2CCOCC2)c1F,-9.649%
11,Cc1nn(C)cc1C(=O)N1CCCC(n2nnc3cc(F)ccc32)C1 (stereo unspecified),70.61%
12,CCOc1ccc(C(=O)N2CCCC2c2c(C)nn(C)c2Cl)cn1 (stereo unspecified),128%
13,CC(C)C(=O)NCC(=O)NCC1CCN(c2cnn(C)c(=O)c2)CC1,-2.577%
14,Cc1cncc(C(=O)N2CCO[C@H]3[C@H](Oc4ccccn4)CC[C@@H]32)c1.O=C(O)C(F)(F)F.O=C(O)C(F)(F)F,-8.484%
15,CN(C)C(=O)CN1CCCC(CCCc2ccccn2)(C(N)=O)C1 (stereo unspecified),83.83%
16,CN(CCCc1cnn(C)c1)Cc1cc2n(n1)CCCN(C)C2,94.13%
17,COc1ccc(C(C)NC(=O)Nc2nccs2)cc1OC (stereo unspecified),-9.507%
18,CC(C)N(Cc1ccc(C#N)cc1)C(=O)Nc1ccncc1,-13.59%
19,Fc1ccc2nc([C@H]3CCNC3)[nH]c2c1,-0.4881%
20,CCS(=O)(=O)CC(=O)NC1(c2ccc(Cl)c(Cl)c2)CC1,-4.937%
21,CCOC(=O)[C@H]1[C@@H](O)C(=O)N(C)C12CCN(C(=O)OC)CC2,97.39%
22,O=C(NCc1cc[nH]n1)N1CCC(Oc2ccccc2Cl)CC1,-25.2%
23,CS(=O)(=O)N1C[C@H]2CN(CC3CC3)C(=O)[C@H]2C1,101.9%
24,COCc1cncc2c1CCN(C(=O)c1ccc(C#N)cc1)C2.O=C(O)C(F)(F)F,122.8%

row,Structure (SMILES),Percent Effect
1,Cn1ncc2c1CN(C(=O)Cc1ccccn1)CC2COCC1CC1.O=C(O)C(F)(F)F.O=C(O)C(F)(F)F (stereo unspecified),-6.419%
2,COc1cc(C)ccc1OCC(=O)Nc1ccnc(OCCN(C)C)c1,10.45%
3,Cn1ccc2c(ccn2CC(=O)Nc2ccc(Br)cc2)c1=O,150.6%
4,COc1ccccc1C(NC(=O)NC1CC1)c1noc(C)n1 (stereo unspecified),-18.96%
5,O=C(C1CCC1)N1CCC(C(=O)N2CCC(c3ccc(F)cc3)C2)CC1 (stereo unspecified),15.47%
6,O=C(c1ccc(Cl)cc1)N1CCC2(CC1)C(=O)Nc1ccccc12,0.2295%
7,CCOc1ccc(S(=O)(=O)NC(=O)c2c(C)noc2C(C)C)cc1,3.193%
8,CC(C)NC(=O)C1CN(C(=O)N(C)C)CC12CCOCC2 (stereo unspecified),94.32%
9,O=C(CSCC1CC1)N1CCC2(CCCN(C3CCOCC3)C2=O)C1 (stereo unspecified),90.41%
10,CC(c1ccccc1)N(C)C(=O)CN1CCCc2cc(F)cc(F)c21 (stereo unspecified),-34.4%
11,CC(C)(C)c1nnc(CN2CCCC(Cn3cncn3)C2)o1 (stereo unspecified),3.207%
12,CCN(C)C(=O)c1ncn2c(C3CCN(S(C)(=O)=O)CC3)ccnc12,-14.84%
13,COc1ccc(C(=O)NCC(=O)N(Cc2ccsc2)C2CC2)cc1OC,-17.21%
14,Cc1cccc(CS(=O)(=O)CC(=O)N(C)Cc2ccccc2F)c1,-4.083%
15,CCNC(=O)N1C[C@@H]2OCC(=O)N(C(C)C)[C@@H]2C1,-6.666%
16,CCN(CC)CC[C@H]1CN(C(=O)C2CCC2)CC[C@H]1CC(=O)O,-6.679%
17,CS(=O)(=O)N1CCO[C@@H]2CN(C(=O)N3CCOCC3)CC[C@@H]2C1,93.86%
18,O=C(NCc1csc2ccccc12)NCC1(O)CCSC1 (stereo unspecified),-14.62%
19,CCN1CCC(N2CCC(C(=O)N(C)C)CC2)CC1.O=C(O)C(F)(F)F.O=C(O)C(F)(F)F,104.7%
20,Cc1cccc(N2CC[C@H]3CO[C@H](CN(C)Cc4ccco4)[C@H]3C2)n1,108.5%
21,O=C(NCC(F)(F)F)C1CSCN1S(=O)(=O)c1ccc(F)cc1 (stereo unspecified),3.931%
22,CN(C)CC1(O)CCCN(C(=O)Cn2ccc3ccccc32)CC1 (stereo unspecified),-35.57%
23,CC(C)=CCC/C(C)=C/CC(C)(C)CNCc1ccco1,-15.73%
24,Cc1nn(CC(=O)N2CCN(c3ccccc3F)CC2)c(C)c1Cl,4.996%
